# Assay results: the supplement of paper PMC6555819
# Legend:
# Test in all cases: PBM binding z-score (relative to random genomic background probes); higher = stronger binding; sequences stand for … in GC…GCGATTGACAGCGTAGAATGAAGG
# [1] = system: FXR:RXRa (NR concentration 270 nM, RXRa partner concentration 90 nM)
# In short: (§1)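 Custom Agilent 4×180K protein-binding microarrays carried double-stranded probes, each with a 34-nt variable region. These regions held direct-repeat seeds, single-nucleotide variants, half-site ablations and random human genomic background sequences. Ligand-free nuclear receptor dimers were incubated on the arrays for 1 h, antibodies against each partner (one per run) detected binding, and scanned fluorescence was regression-normalized. Binding z-scores take the random background probes as reference.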
# [2] = system: LXRa:RXRa (NR concentration 270 nM, RXRa partner concentration 90 nM)
# In short: as §1
# [3] = system: LXRa homodimer (NR concentration 270 nM)
# In short: as §1
# [4] = system: LXRb:RXRa (NR concentration 270 nM, RXRa partner concentration 90 nM)
# In short: as §1
# [5] = system: LXRb homodimer (NR concentration 270 nM)
# In short: as §1
# [6] = system: PPARa:RXRa (NR concentration 270 nM, RXRa partner concentration 90 nM)
# In short: as §1
# [7] = system: PPARg:RXRa (NR concentration 180 nM, RXRa partner concentration 90 nM)
# In short: as §1
# [8] = system: PPARg:RXRa 270nM:90nM, anti-RXR (NR concentration 270 nM, RXRa partner concentration 90 nM)
# In short: as §1
# [9] = system: PPARg:RXRa 30nM:10nM, anti-RXR (NR concentration 30 nM, RXRa partner concentration 10 nM)
# In short: as §1
# [10] = system: PPARg:RXRa 90nM:30nM, anti-RXR (NR concentration 90 nM, RXRa partner concentration 30 nM)
# In short: as §1
# [11] = system: PPARg:RXRa DBDmut IVT, anti-RXR (DBD mutation: RXRa K156A/R161A, NR concentration 270 nM, RXRa partner concentration 90 nM)
# In short: as §1
# [12] = system: PPARg:RXRa IVT, anti-PPARg (NR concentration 270 nM, RXRa partner concentration 90 nM)
# In short: as §1
# [13] = system: PPARg DBDmut:RXRa IVT, anti-PPARg (DBD mutation: PPARg1 K132A/R137A, NR concentration 270 nM, RXRa partner concentration 90 nM)
# In short: as §1
# [14] = system: PPARg DBDmut IVT, anti-PPARg (DBD mutation: PPARg1 K132A/R137A, NR concentration 270 nM)
# In short: as §1
# [15] = system: PPARg homodimer (NR concentration 180 nM)
# In short: as §1
# [16] = system: PXR:RXRa (NR concentration 270 nM, RXRa partner concentration 90 nM)
# In short: as §1
# [17] = system: PXR homodimer (NR concentration 270 nM)
# In short: as §1
# [18] = system: RARa:RXR (NR concentration 270 nM, RXRa partner concentration 90 nM)
# In short: as §1
# [19] = system: RARa homodimer (NR concentration 270 nM)
# In short: as §1
# [20] = system: RARb:RXRa (NR concentration 270 nM, RXRa partner concentration 90 nM)
# In short: as §1
Sequence,PBM binding z-score [1],PBM binding z-score [2],PBM binding z-score [3],PBM binding z-score [4],PBM binding z-score [5],PBM binding z-score [6],PBM binding z-score [7],PBM binding z-score [8],PBM binding z-score [9],PBM binding z-score [10],PBM binding z-score [11],PBM binding z-score [12],PBM binding z-score [13],PBM binding z-score [14],PBM binding z-score [15],PBM binding z-score [16],PBM binding z-score [17],PBM binding z-score [18],PBM binding z-score [19],PBM binding z-score [20]
CCTACTGGGCCATTAGGTCATTGATATCAACGTT,1.06,0.977,0.832,1.24,-0.52,2.76,3.46,3.68,1.32,3.03,5.31,5.88,0.577,0.445,1.02,1.13,0.202,1.72,0.45,2.09
CGTCCAAGGTCAATGCTAGGTCAGTGCAAGCATT,6.7,5.58,2.83,4.07,0.975,4.94,3.6,4.26,0.996,3.23,3.46,3.77,-0.816,-0.276,4.69,4.69,1.57,5.52,1.48,5.25
TCGAGTAGGTTACCAATGGGGCATGCAGCTTTCT,-0.0297,0.818,-0.705,0.567,-0.608,1.07,0.261,1.08,0.922,1.1,2.81,2.63,-0.851,-0.804,0.0945,0.0825,-0.874,0.433,-0.816,0.932
GCTGCTAGGTCAACTGATGGTCAGCTTAAGCTCG,4.41,3.13,0.215,2.09,0.173,3.5,2.44,2.97,0.312,2.07,5.04,4.2,-0.326,-0.587,2.5,1.85,-0.712,3.1,-0.0481,4.24
CGAACTAGGTCAAGGACCGTGAATCTCCGCACGC,3.28,2.1,-0.026,1.26,-0.781,4.64,7.76,6.89,4.37,6.74,7.68,8.18,4.94,0.945,0.756,0.773,-0.365,1.63,-0.219,3.8
TTACCAACGTGAAGGTCGTTGATCCCTCTGTAGA,1.87,1.9,0.292,1.88,-0.33,1.35,0.00743,0.541,0.511,0.656,0.422,-0.0578,-0.0855,-0.0405,0.497,1.42,0.561,1.13,-0.198,0.811
